Screening results (PubChem BioAssay)
The list is not random: actives were taken first. Their share in the collection is about 4%.
tim10-1 inh: growth inhibitors of tim10-1 mutant yeast, primary screen, luminescence, uHTS | S. cerevisiae tim10-1 ts strain growth, BacTiter-Glo, 24 h | 2.2% of 330,000 active | inhibition, % at 20 µM;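 active means inhibition of at least 40%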;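 further: mutant grown at 25 °C; 0% = DMSO wells with yeast and 100% = wells holding no yeast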
TIM10 inh: growth inhibitors of isogenic TIM10 control yeast, primary screen, counter-screen for tim10-1 yeast inhibitor project, luminescence, uHTS; S. cerevisiae TIM10 strain growth, BacTiter-Glo luminescence, 24 h; 1.4% of 330,000 active; inhibition, % at 10 µM;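 active means inhibition of 40% or more at the single tested concentration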;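 further: wild-type TIM10 isogenic control strain grown at permissive 25 °C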
NLRP3 yeast inh: NALP3 inflammasome inhibitors in reconstituted yeast, primary screen, luminescence, uHTS | 0.39% of 330,000 active | inhibition, % at 10 µM | Yeast reconstituted NLRP3/ASC/caspase-1, beta-gal luminescence, 24 h | AID 2825, 2010;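 active means inhibition of 50% or more; inactive means inhibition below 50%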;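 further: plate controls were induced DMSO wells for no effect and uninduced yeast grown without galactose for full effect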
NALP1 yeast inh: NALP1 inflammasome inhibitors in reconstituted yeast, colorimetric, S. cerevisiae, triplicate retest | 0.61% of 280,000 active | S. cerevisiae NALP1/ASC/caspase-1 growth, X-gal OD620, 72 h | inhibition, % at 10 µM | AID 2071, 2009; in the data active means inhibition mostly above about 24%, no sharp cut-off; inactive means mostly below about 32%
tim23-1 inh: growth inhibitors of tim23-1 mutant yeast, primary screen, luminescence, uHTS. S. cerevisiae tim23-1 growth, BacTiter-Glo luminescence, 24 h. inhibition, % at 20 µM. 1.3% of 330,000 active. AID 463212, 2010;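 active means growth inhibition of the mutant yeast at or above 50%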;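 further: temperature-sensitive mutant grown at 25 °C; plate controls were DMSO-treated mutant yeast for no effect and medium wells lacking yeast for full effect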
NALP3 yeast conf: NALP3 inhibitors retested in yeast, confirmation, luminescence, single concentration | shares compounds with NLRP3 yeast inh | yeast expressing human NALP3 | inhibition, % at 10 µM | 81% of 1,300 active | AID 435006, 2010; in the data active means inhibition above about 48%
Casp1-ASC yeast: CASP1-PYCARD signaling inhibition in yeast, confirmatory test, counterassay for NLRP3 inhibitor program, one-dose | inhibition, % at 10 µM | AID 488784, 2010 | shares compounds with NLRP3 yeast inh | yeast expressing Caspase-1-ASC, luminescence counter screen | 66% of 1,000 active
NALP3 yeast rt: NALP3 inhibitors in yeast, repeat test, confirmation, luminescence, single concentration, retest | shares compounds with NLRP3 yeast inh | yeast expressing human NALP3, luminescence read-out | inhibition, % at 10 µM | 53% of 1,000 active
tim10-1 conf: growth inhibitors of tim10-1 mutant yeast, confirmation, single concentration, luminescence, S. cerevisiae. 56% of 7,400 active. S. cerevisiae tim10-1 ts strain growth, BacTiter-Glo, 24 h. shares compounds with tim10-1 inh. AID 463213, 2010. inhibition, % at 20 µM;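 active means inhibition of yeast growth at or above a set limit in either of two repeat tests at 20 µM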;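 further: tim10-1 mutant grown at permissive 25 °C to find synthetic lethal compounds; 0% = DMSO yeast wells and 100% = medium wells without yeast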
TIM10 conf: growth inhibitors of wild-type TIM10 yeast, confirmation, counter-screen for tim10-1 synthetic lethality project, single concentration, luminescence, S. cerevisiae; shares compounds with TIM10 inh; S. cerevisiae tim10 strain growth, BacTiter-Glo luminescence, 24 h; inhibition, % at 10 µM; 63% of 4,600 active; AID 463215, 2010;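 active means inhibition of yeast growth at or above a set limit in either of two replicates at 10 µM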;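 further: this counterscreen used the strain with wild-type TIM10; 0% = yeast with DMSO and 100% = medium wells lacking yeast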
tim23-1 conf: tim23-1 mutant yeast growth inhibitors, confirmation, luminescence, single concentration; AID 463218, 2010; S. cerevisiae tim23-1 growth, BacTiter-Glo luminescence, 24 h; shares compounds with tim23-1 inh; inhibition, % at 20 µM; 83% of 4,400 active;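 active means inhibition above about 39% in either of two replicate wells at 20 µM, limit read from the data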;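 further: temperature-sensitive tim23-1 mutant grown at 25 °C; 0% = DMSO wells with yeast and 100% = medium wells without yeast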
* marks the source's active call; other numbers are inactive results. Unless noted, no stated cut-off is given here; in the data, active means inhibition above about 50%; inactive means the rest.

O=C(NC(=S)NC1CCCC1)c1ccccc1Br was read as tim10-1 inh 16.7, TIM10 inh 24.6, NLRP3 yeast inh -37.8, NALP1 yeast inh 24.1 and tim23-1 inh 17.3.
For COc1ccc(-c2cn3c4c(sc3n2)CCCC4)cc1 the results were tim10-1 inh 41.4*, TIM10 inh 31.8, NLRP3 yeast inh 52.2*, NALP1 yeast inh -0.3, tim23-1 inh 38.0, NALP3 yeast conf 61.1*, Casp1-ASC yeast 49.2, NALP3 yeast rt 45.0 and tim10-1 conf 11.2.
`CC(=O)Nc1nnc(-c2ccc3c(c2)CCCC3)o1` gave tim10-1 inh 9.1, TIM10 inh -0.3, NLRP3 yeast inh 12.3, NALP1 yeast inh 1.7 and tim23-1 inh 8.7.
O=C(Nc1cccc(Cl)c1)c1cc(N=Nc2ccc([N+](=O)[O-])cc2Cl)ccc1O was read as tim10-1 inh 70.5*, TIM10 inh 39.5, NLRP3 yeast inh 56.5*, NALP1 yeast inh -8.4, tim23-1 inh 71.2*, NALP3 yeast conf 86.2*, Casp1-ASC yeast 41.6, NALP3 yeast rt 55.9*, tim10-1 conf 59.7* and tim23-1 conf 77.5*.
Screening CCOC(=O)C1CCN(C(=O)c2ccc(S(=O)(=O)Nc3ccccc3OC)cc2)CC1 returned tim10-1 inh 5.3, TIM10 inh 1.5, NLRP3 yeast inh 18.1 and tim23-1 inh 14.2.
Screening Clc1ccc(-n2nnnc2Sc2ncnc3sccc23)cc1 returned tim10-1 inh 43.0*, TIM10 inh 1.7, NLRP3 yeast inh 64.4*, tim23-1 inh 69.6*, NALP3 yeast conf 73.9*, Casp1-ASC yeast 94.4*, NALP3 yeast rt 75.5*, tim10-1 conf 32.9* and tim23-1 conf 50.2*.
Screening COc1ccc(CCNCC(=O)Nc2ccc(C)c(Br)c2)cc1OC returned tim10-1 inh 15.0, TIM10 inh 5.0, NLRP3 yeast inh 20.2, NALP1 yeast inh -7.9 and tim23-1 inh 8.1.
For Cc1ccc(F)c([C@H]2[C@H]3C=CC[C@@H](C)[C@@H]3C(=O)N2Cc2ccccc2)c1 the results were tim10-1 inh 49.7*, TIM10 inh 45.0*, NLRP3 yeast inh -24.2, NALP1 yeast inh -5.7, tim23-1 inh 48.3, tim10-1 conf 28.3 and TIM10 conf 35.5*.
For COc1ccc(C(=O)N2CCN(c3cccc(C)c3C)CC2)cc1S(=O)(=O)NC1CC1 the results were tim10-1 inh -4.3, TIM10 inh 5.3, NLRP3 yeast inh 0.1 and tim23-1 inh 9.7.
Screening O=C1COc2ccc(S(=O)(=O)N3CCN(c4ccccc4F)CC3)cc2N1 returned tim10-1 inh 6.3, TIM10 inh 8.3, NLRP3 yeast inh 9.5, NALP1 yeast inh -31.1 and tim23-1 inh 19.6.
CCCCn1c(-c2csc3c2CCCC3)n[nH]c1=S was read as tim10-1 inh 20.5, TIM10 inh 42.9*, NLRP3 yeast inh 53.8*, NALP1 yeast inh 5.9, tim23-1 inh 34.0, NALP3 yeast conf 66.2*, Casp1-ASC yeast 65.3*, NALP3 yeast rt 54.7* and TIM10 conf 24.4.
Screening COc1ccc(-c2cc(C(=O)Nc3cccc(O)c3)no2)cc1 returned tim10-1 inh -23.9, TIM10 inh 2.3, NLRP3 yeast inh 9.3, NALP1 yeast inh -12.2 and tim23-1 inh -4.5.
`Oc1c(Cl)cc(Cl)cc1C=Nc1cc(C(F)(F)F)ccc1N1CCc2ccccc2C1` gave tim10-1 inh 59.5*, TIM10 inh 33.0, NLRP3 yeast inh 21.6, NALP1 yeast inh 27.3, tim23-1 inh 57.6*, tim10-1 conf 35.7* and tim23-1 conf 59.1*.
CCOC(=O)C(=Cc1ccc(-n2cncn2)cc1)C(=O)OCC was read as tim10-1 inh 62.4*, TIM10 inh 67.3*, NLRP3 yeast inh 50.2*, NALP1 yeast inh -3.6, tim23-1 inh 51.8*, NALP3 yeast conf 61.5*, Casp1-ASC yeast 56.7*, NALP3 yeast rt 40.1, tim10-1 conf 52.4*, TIM10 conf 47.5* and tim23-1 conf 70.8*.
CC(=O)Nc1ccc(S(=O)(=O)N2CCc3cc4c(cc3C2)OCCCO4)cc1 was read as tim10-1 inh 2.7, TIM10 inh 11.9, NLRP3 yeast inh -4.8, NALP1 yeast inh 33.8 and tim23-1 inh 4.1.
`C=C(C)c1cccc(C(C)(C)NC(=O)NNC(=O)c2ccccc2O)c1` gave tim10-1 inh 17.4, TIM10 inh -5.7, NLRP3 yeast inh -12.3, NALP1 yeast inh -2.5 and tim23-1 inh 12.8.
c1ccc(-c2nnc(OCc3cccnc3)c3ccccc23)cc1 was read as tim10-1 inh -16.2, TIM10 inh -63.9, NLRP3 yeast inh 25.8, NALP1 yeast inh 14.3 and tim23-1 inh -0.4.
Screening O=C(c1ccccn1)c1conc1C(=O)c1ccc(Br)cc1 returned tim10-1 inh 69.4*, TIM10 inh 72.4*, NLRP3 yeast inh 69.1*, NALP1 yeast inh 0.1, tim23-1 inh 77.6*, NALP3 yeast conf 82.8*, Casp1-ASC yeast 84.0*, NALP3 yeast rt 60.2*, tim10-1 conf 72.8*, TIM10 conf 62.7* and tim23-1 conf 87.2*.
`N#Cc1nc(-c2cccs2)oc1NCCc1ccccc1` gave tim10-1 inh 57.0*, TIM10 inh 64.8*, NLRP3 yeast inh 70.6*, NALP1 yeast inh 7.1, tim23-1 inh 36.3, NALP3 yeast conf 77.0*, Casp1-ASC yeast 70.0*, NALP3 yeast rt 62.6*, tim10-1 conf 38.1* and TIM10 conf 67.8*.
Cc1cccc(C)c1NC(=O)COC(=O)[C@@H]1CCCN1C(=O)c1cccs1 was read as tim10-1 inh 6.2, TIM10 inh 0.6, NLRP3 yeast inh 10.5 and tim23-1 inh 9.7.
